About 79,000 compounds went through this panel and 15% of them were active in at least one assay; those are over-represented in the sample as a whole. A number with no mark means an inactive call. Active and inactive are the calls of the source. No stated cut-off is given here; in the data, active means growth inhibition above about 70%; inactive means the rest.
Assays:
[1] = NCI Yeast Anticancer Drug Screen. Data for the rad50 strain (AID 155);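 further: 0% = growth of vehicle-only cultures of the same strain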; details: S. cerevisiae rad50 strain growth inhibition, active compounds read high
Outline: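 Genetically altered yeast (DNA repair pathway); compound treatment; growth inhibition vs vehicle ctrl.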

[2] = NCI Yeast Anticancer Drug Screen. Data for the mec2-1 strain (AID 157); details: S. cerevisiae mec2-1 strain, active compounds read high
Outline: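 Yeast mec2-1 mutant treated with compound. Readout: growth inhibition vs vehicle controls.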

[3] = NCI Yeast Anticancer Drug Screen. Data for the sgs1 mgt1 strain (AID 161);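 further: 0% = growth of cultures given vehicle only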; details: S. cerevisiae sgs1 mgt1 strain, active compounds read high
Outline: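 Inhibition of yeast growth, normalised to vehicle-treated controls, is reported for a strain bearing genetic alterations in DNA damage repair.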

[4] = NCI Yeast Anticancer Drug Screen. Data for the cln2 rad14 strain (AID 165);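 further: 0% = growth equal to vehicle treated cultures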; details: S. cerevisiae cln2 rad14 strain, active compounds read high
Outline: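 cln2 rad14 yeast strain; compound exposure; growth inhibition read vs vehicle controls.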

[5] = NCI Yeast Anticancer Drug Screen. Data for the bub3 strain (AID 167); details: S. cerevisiae bub3 mutant strain, active compounds read high
Outline: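 Yeast carrying a defined mutation is treated with each compound, and growth is compared with that of vehicle-exposed cells to give inhibition.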

[6] = NCI Yeast Anticancer Drug Screen. Data for the mlh1 rad18 strain (AID 175); details: S. cerevisiae mlh1 rad18 strain growth inhibition, active compounds read high
Outline: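 Yeast w/ defined DNA-repair lesions; compound exposure; growth vs vehicle controls → % inhibition.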

[7] = at 5.0 µM (retest, dose inferred, filed as 0.5)
[8] = at 50.0 µM (retest, dose inferred, filed as 5.0)

Compound | growth inhibition [1, 7] | growth inhibition [1, 8] | growth inhibition ([1]; at 50.0 µM) | growth inhibition [2, 7] | growth inhibition [2, 8] | growth inhibition ([2]; at 50.0 µM) | growth inhibition [3, 7] | growth inhibition [3, 8] | growth inhibition ([3]; at 50.0 µM) | growth inhibition [4, 7] | growth inhibition [4, 8] | growth inhibition ([4]; at 50.0 µM) | growth inhibition [5, 7] | growth inhibition [5, 8] | growth inhibition ([5]; at 50.0 µM) | growth inhibition [6, 7] | growth inhibition [6, 8] | growth inhibition ([6]; at 50.0 µM)
O=C1C=CC(=O)c2nc3c(nc21)[nH]c1ccccc13 | -9% | 91% (active) | 95.7% (active) | -12% | 94% (active) | 95.4% (active) | -23% | 95% (active) | 94.7% (active) | -20% | 94% (active) | 93.5% (active) | -41% | 93% (active) | 91.4% (active) | -44% | 92% (active) | 95.5% (active)
NC(=O)c1oc([N+](=O)[O-])c(-c2ccccc2)c1-c1ccccc1 | 9% | 38% | 12.4% | 5% | 50% | 16.6% | 14% | 61% | 55.4% | -6% | 10% | -22.6% | 16% | 80% (active) | 92.2% (active) | 11% | 78% (active) | 64.2%
O=[N+]([O-])c1ccc(C(Nc2ccccc2)c2ccc3cccnc3c2O)cc1 (stereo not given) | -5% | 83% (active) | 71.9% (active) | -1% | 82% (active) | 80% (active) | -10% | 85% (active) | 76% (active) | -37% | 79% (active) | 81.3% (active) | -11% | 85% (active) | 58.6% | 4% | 85% (active) | 82.2% (active)
Cc1ccc(OC/C=C/c2ccc(Cl)cc2)cc1 | -2% | 75% (active) | 77.2% (active) | 0% | 88% (active) | 53.1% | 16% | 91% (active) | 85.2% (active) | -2% | 84% (active) | 65% | 2% | 86% (active) | 67.4% | 5% | 90% (active) | 85.2% (active)
CCC1CCC(CC)C1O (stereo not given) | 1% | 6% | 34.9% | 0% | -3% | 22.9% | 2% | 0% | 26.8% | 1% | 4% | 29.8% | 1% | 2% | 78.7% (active) | -2% | 2% | 28.5%
O=S1OCCS1 (stereo not given) | 10% | 87% (active) | 98.8% (active) | 4% | 90% (active) | 99% (active) | 11% | 87% (active) | 98.5% (active) | -3% | 74% (active) | 97.4% (active) | -1% | 92% (active) | 99.2% (active) | 7% | 95% (active) | 98.7% (active)
Cc1cc(NC(=S)SCc2ccc(Cl)cc2)ccc1F | 5% | 66% | 97.5% (active) | 1% | 70% (active) | 96% (active) | 2% | 95% (active) | 97.8% (active) | -7% | 99% (active) | 88% (active) | 19% | 97% (active) | 98.5% (active) | 2% | 89% (active) | 96.4% (active)
O=Cc1cc2ccccc2cc1C=O | 88% (active) | 96% (active) | 86% (active) | 94% (active) | 97% (active) | 87.3% (active) | 84% (active) | 96% (active) | 87.2% (active) | 87% (active) | 95% (active) | 88.8% (active) | 94% (active) | 96% (active) | 86.5% (active) | 93% (active) | 95% (active) | 86.2% (active)
C(=C\c1cnnc2ccccc12)/c1cccnc1 | 11% | 45% | 20.8% | 18% | 37% | -10.8% | 11% | 35% | 2.15% | 6% | 32% | 42.6% | 6% | 22% | -13.2% | 8% | 36% | 13.7%
Cc1cc([N+](=O)[O-])c2nnnn2c1 | 5% | 59% | -1.75% | 2% | 28% | 1.4% | 0% | 31% | -15.2% | -1% | 4% | -9.75% | -1% | 28% | 22.4% | 7% | 65% | 34%
C1=NC(N(Cc2ccccc2)Cc2ccccc2)N(Cc2ccccc2)N1 (stereo not given) | 26% | 95% (active) | 92.4% (active) | -1% | 95% (active) | 93.6% (active) | 14% | 94% (active) | 92.1% (active) | -1% | 95% (active) | 89.8% (active) | -14% | 96% (active) | 92.2% (active) | -19% | 96% (active) | 88.8% (active)
CCOC(=S)SSC(=S)NCCNC(=S)SSC(=S)OCC | 9% | 40% | 70.7% (active) | 4% | 72% (active) | 36.5% | 13% | 86% (active) | 79.8% (active) | -1% | 30% | 73.1% (active) | 4% | 91% (active) | 2.55% | 11% | 78% (active) | 76.4% (active)
[O-]/[N+](O)=C\c1ccccn1 | -2% | -13% | 5.75% | 2% | -8% | 6.55% | -5% | -9% | -0.75% | -2% | -10% | -57.6% | 1% | 0% | -8.4% | 0% | -10% | 37.1%
C[N+](C)(C)CC(=O)N/N=C(\C(=O)NC1=C(Cl)C(=O)c2ccccc2C1=O)C(C#N)c1nc(-c2ccc([N+](=O)[O-])cc2)cs1 (stereo not given) | 27% | 98% (active) | 76% (active) | 6% | 97% (active) | 56.6% | 11% | 97% (active) | 60.3% | 13% | 91% (active) | 50.6% | -23% | 97% (active) | 75.2% (active) | 13% | 97% (active) | 78.7% (active)
COc1cc(C(Sc2ccccc2C(=O)O)Sc2ccccc2C(=O)O)ccc1O | 9% | 91% (active) | 95.5% (active) | 12% | 88% (active) | 95.6% (active) | 21% | 94% (active) | 97.4% (active) | 8% | 93% (active) | 81.6% (active) | 12% | 97% (active) | 87.9% (active) | 14% | 95% (active) | 98.5% (active)
O=[N+]([O-])c1ccc(/C=N\OCc2cscn2)cc1 | 3% | 46% | 76.7% (active) | -11% | 74% (active) | 55.5% | -10% | 73% (active) | 62.4% | 0% | 31% | -13.4% | -6% | 88% (active) | -19.4% | 11% | 79% (active) | 71% (active)
Cc1cc(O)c2c(c1)OC1(C)CCC3C(C)(C)CCCC34COC2C14 (stereo not given) | 18% | 97% (active) | 89.5% (active) | 16% | 98% (active) | 87.5% (active) | 17% | 98% (active) | 90.6% (active) | 27% | 98% (active) | 88.5% (active) | 6% | 98% (active) | 85.5% (active) | 33% | 97% (active) | 88.6% (active)
CC(C)C[P+](c1ccccc1)(c1ccccc1)c1ccccc1 | 0% | 23% | 62.6% | -3% | 54% | 58.9% | -34% | 9% | 50.6% | -5% | 10% | 49.5% | -7% | 24% | 54.2% | 12% | 45% | 73.9% (active)
CCC(=O)C(CCN(CC)CC)(CCN(CC)CC)c1ccccc1 | -1% | -5% | 87.5% (active) | -2% | -4% | 99.3% (active) | -2% | -4% | 42.4% | 3% | -8% | 71% (active) | 1% | -3% | 99.2% (active) | -2% | -7% | 97.8% (active)
Cn1cnc([N+](=O)[O-])c1Sc1nc2ccccc2s1 | 57% | 96% (active) | 91.3% (active) | 38% | 98% (active) | 92.3% (active) | 51% | 97% (active) | 92.1% (active) | 35% | 74% (active) | 90.7% (active) | 45% | 97% (active) | 91.4% (active) | 64% | 98% (active) | 90% (active)

Reference: PubChem BioAssay (NCI)
